Measured values from the supplement of paper PMC10515830.
Where a name gives a salt, the structure may show the parent alone.

How the values were obtained:
Conditions in all cases: 10 µM; exposure time 6 h
[1] = test system: Danio rerio larvae (5 dpf); assay: difference in excitability vs DMSO (percentage points); higher = more excitable than DMSO
Outline: (§1)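 Library compounds were tested at 10 µM final in 100 µL egg water on wild-type 5 dpf zebrafish larvae in 96-well plates for 6 h, with 48 larvae per compound. After 3 h, plates at 28.5 ℃ were imaged every 6 s during a 3-h run of moving lines and 100 ms, 400Hz tones. Behaviours were quantified by Z-LaP Tracker and reported as the compound mean less the vehicle control mean, in percentage points.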

[2] = test system: Danio rerio larvae (5 dpf); assay: difference in startle response vs DMSO (percentage points); higher = stronger startle than DMSO
Outline: as §1

[3] = test system: Danio rerio larvae (5 dpf); assay: difference in activity during first hour vs DMSO (percentage points); higher = more activity than DMSO
Outline: as §1

[4] = test system: Danio rerio larvae (5 dpf); assay: difference in habituation to acoustic stimuli vs DMSO (percentage points); higher = more habituation than DMSO
Outline: as §1

[5] = test system: Danio rerio larvae (5 dpf); assay: difference in combined optomotor response to red, green and blue moving lines vs DMSO (percentage points); higher = stronger optomotor response than DMSO
Outline: as §1

SMILES	difference in excitability [1]	difference in startle response [2]	difference in activity during first hour [3]	difference in habituation to acoustic stimuli [4]	difference [5]
CCCCC1=NC2(CCCC2)C(=O)N1Cc1ccc(-c2ccccc2-c2nnn[nH]2)cc1 [Irbesartan]	5.86	-3.98	6.09	-4.93	5.61
C[C@H](CCC(=O)O)[C@H]1CC[C@H]2[C@@H]3CC[C@@H]4C[C@H](O)CC[C@]4(C)[C@H]3C[C@H](O)[C@]12C [Deoxycholic Acid]	13.1	-0.179	23.8	3.17	0.759
Cc1ccc(Sc2ccccc2N2CCNCC2)c(C)c1 [Vortioxetine (hydrobromide)]	-0.102	7.18	-8.07	-14.1	-11.4
CC(C)(O)c1ccccc1CC[C@@H](SCC1(CC(=O)O)CC1)c1cccc(/C=C/c2ccc3ccc(Cl)cc3n2)c1 [Montelukast (sodium salt)]	10.4	2.54	-3.93	1.58	3.42
CC(=O)O[C@@]12CO[C@@H]1C[C@H](O)[C@@]1(C)C(=O)[C@H](O)C3=C(C)[C@@H](OC(=O)[C@H](O)[C@@H](NC(=O)OC(C)(C)C)c4ccccc4)C[C@@](O)([C@@H](OC(=O)c4ccccc4)[C@H]21)C3(C)C [Docetaxel (hydrate)]	4.98	-2.23	-2.75	-0.117	-1.11
CCN(CC)C(=O)/C(C#N)=C/c1cc(O)c(O)c([N+](=O)[O-])c1 [Entacapone]	5.12	-3.47	4.7	3.38	3.62
O=C1C(O)=C([C@H]2CC[C@H](c3ccc(Cl)cc3)CC2)C(=O)c2ccccc21 [Atovaquone]	-0.794	-0.517	-0.977	-6.16	-7.53
CCOC(=O)C1=C(COCCN)NC(C)=C(C(=O)OC)C1c1ccccc1Cl (stereo not given) [Amlodipine]	4.37	-5.58	1.69	0.668	7.23
CC(C)(C)NCC(O)COc1cccc2c1CCC(=O)N2 (stereo not given) [Carteolol (hydrochloride)]	4.97	-3.33	6.77	1.1	4.95
CC(=O)OC[C@H]1O[C@@H]([S-])[C@H](OC(C)=O)[C@@H](OC(C)=O)[C@@H]1OC(C)=O.CCP(CC)CC.[Au+] [Auranofin]	6.43	-4.17	11	2.14	-5.02
COc1cc2ncnc(Nc3ccc(F)c(Cl)c3)c2cc1NC(=O)/C=C/CN1CCCCC1	16.4	0.667	-10.7	-0.587	6.72
CC(C)(C)C(O)/C=C/c1ccc2c(c1)OCO2 (stereo not given) [Stiripentol]	-5.22	0.0472	3.85	-4.89	7.37
CC(=O)CCCCn1c(=O)c2c(ncn2C)n(C)c1=O [Pentoxifylline]	11.4	2.26	8.3	4.08	6.01
COc1cc([C@@H]2c3cc4c(cc3[C@@H](O[C@@H]3O[C@@H]5CO[C@@H](c6cccs6)O[C@H]5[C@H](O)[C@H]3O)[C@H]3COC(=O)[C@H]23)OCO4)cc(OC)c1O [Teniposide]	-5.17	-1.26	-12	3.62	-8.33
N#Cc1ccc2[nH]cc(CCCCN3CCN(c4ccc5oc(C(N)=O)cc5c4)CC3)c2c1 [Vilazodone (hydrochloride)]	12.6	-3.13	-16.6	-3.2	-4.96
CC(C)c1nc(CN(C)C(=O)N[C@H](C(=O)N[C@@H](Cc2ccccc2)C[C@H](O)[C@H](Cc2ccccc2)NC(=O)OCc2cncs2)C(C)C)cs1 [Ritonavir]	-4.63	0.564	2.31	6.79	1.78
CC(C)(CO)c1cc2cc(NC(=O)C3(c4ccc5c(c4)OC(F)(F)O5)CC3)c(F)cc2n1C[C@@H](O)CO	16.7	3.44	15.2	6.02	6.53
OC(c1cc(C(F)(F)F)nc2c(C(F)(F)F)cccc12)C1CCCCN1 (stereo not given) [Mefloquine (hydrochloride)]	20.8	-3.76	-1.02	-0.417	-0.0553
CC(C)(C)c1cc(C(C)(C)C)c(NC(=O)c2c[nH]c3ccccc3c2=O)cc1O [Ivacaftor]	2	-4.58	-10	-2.59	5.49
Cc1cc(C(C)(C)C)c(O)c(C)c1CC1=NCCN1 [Oxymetazoline (hydrochloride)]	2.23	-0.966	-13.2	6.77	0.729
OCCOc1ccc(/C(=C(/CCCl)c2ccccc2)c2ccccc2)cc1 [Ospemifene]	6.62	-3.99	-12.6	-8.31	-16.5
CN[C@H](CC(C)C)C(=O)N[C@H]1C(=O)N[C@@H](CC(N)=O)C(=O)N[C@H]2C(=O)N[C@H]3C(=O)N[C@H](C(=O)N[C@H](C(=O)O)c4cc(O)cc(O)c4-c4cc3ccc4O)[C@H](O)c3ccc(c(Cl)c3)Oc3cc2cc(c3O[C@@H]2O[C@H](CO)[C@@H](O)[C@H](O)[C@H]2O[C@H]2C[C@](C)(N)[C@H](O)[C@H](C)O2)Oc2ccc(cc2Cl)[C@H]1O [Vancomycin (hydrochloride)]	-0.532	-0.846	1.02	-1.36	9.98
NS(=O)(=O)c1cc2c(cc1Cl)N=CNS2(=O)=O [Chlorothiazide]	-0.0236	-3.29	3.22	6.65	-5.74
